The values that follow come from PubChem BioAssay.

A short description of experiment [1]: sensitizers of A549 cells to miR-34 induction, primary screen, imaging, A549 dox-inducible miR-34, nuclei and caspase counts (AID 1347080). As to conditions: A549 miR-34 inducible, Hoechst nuclei count, 48 h.
A short description of experiment [2]: survival rescue of mitochondrial mutant cells in low glucose, primary screen, MELAS cybrids, Rieske KO mouse fibroblasts, CellTiter-Glo (AID 1508586;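 active = mean z-score across replicates of 1.96 or higher in either the MELAS or the Rieske mutant cell line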;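 also: z relative to plate mean and SD of compound and empty wells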). Background: ATP-based viability assays read luminescence as a measure of living cells.
The mark [3] stands for this setting: stronger effect = lower value, cell number ratio, induced over uninduced.
The mark [4] stands for this setting: measured here: relative caspase fold change +Dox/-Dox.
Setting [5] is: measured here: total cells with miR-34 induction, stronger effect = lower value.
Setting [6] is: measured here: total cells without miR-34 induction.
[7] abbreviates: MELAS cybrid survival, CellTiter-Glo 48 h, stronger effect = higher value.
The mark [8] stands for this setting: Rieske KO mouse fibroblast survival, CellTiter-Glo 72 h.

SMILES strings stand for the structures. Activity calls are given as the source filed them.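 The calls were made as follows, unless noted: active = compounds whose cell count with miR-34 switched on is under 0.7 times the count with it off; inactive = the rest.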
Also: test concentration not given here.

For the compound `CC[C@]1(O)C[C@H]2CN(CCc3c([nH]c4ccccc34)[C@@](C(=O)OC)(c3cc4c(cc3OC)N(C)[C@@H]3C45CCN4CC=C[C@@](CC)(C(OC(C)=O)[C@]3(O)C(=O)OC)[C@H]45)C2)C1` (stereo partly drawn), the values for the fold change in experiment [1] (setting [3]) and in experiment [1] (setting [4]) were 1.18 (inactive) and 0.78, respectively. Also, the cell count in experiment [1] (setting [5]) turned out to be 1480; in experiment [1] (setting [6]) it was 1260. Moreover, the z-score is 0.649 (inactive) in experiment [2] (setting [7]) and -0.168 in experiment [2] (setting [8]).
On to `Cc1cc(C(N)=O)ccc1-n1c(CCC(=O)O)ccc1-c1ccc(-n2ccnc2)cc1`, for which the fold change in experiment [1] (setting [3]) was 0.953 (inactive); in experiment [1] (setting [4]), 0.396. In addition, the cell count in experiment [1] (setting [5]) is 9360; in experiment [1] (setting [6]) it was 9820. Besides, the z-score was -0.283 (inactive) in experiment [2] (setting [7]) and 0.463 in experiment [2] (setting [8]).
Consider `CC1(C)OC2C[C@H]3[C@@H]4CCC5=CC(=O)C=C[C@]5(C)[C@]4(F)C(O)C[C@]3(C)[C@@]2(C(=O)CO)O1` (stereo partly drawn), for which the fold change in experiment [1] (setting [3]) is 0.812 (inactive); in experiment [1] (setting [4]) it was 1.01. Also, the cell count in experiment [1] (setting [5]) was 5100; in experiment [1] (setting [6]), 6270. Also, the z-score in experiment [2] (setting [7]) is -0.349 (inactive); in experiment [2] (setting [8]), -0.501.
Regarding `C=C1C[C@@]2(O)O[C@@]3(CC2C(C)C)C(C)CC[C@@H]13` (stereo partly drawn), the fold change in experiment [1] (setting [3]) is 0.988 (inactive); in experiment [1] (setting [4]) it was 0.924. Also, the figures for the cell count in experiment [1] (setting [5]) and in experiment [1] (setting [6]) were 9960 and 10100, respectively. The z-score in experiment [2] (setting [7]) is -0.407 (inactive); in experiment [2] (setting [8]), 0.387.
Turning to `O=C1C(Cl)=C(N2CCOCC2)C(=O)N1c1ccc(Cl)c(Cl)c1`, the fold change in experiment [1] (setting [3]) is 0.939 (inactive); in experiment [1] (setting [4]), 0.753. The cell count in experiment [1] (setting [5]) was 7840; in experiment [1] (setting [6]) it was 8360. In addition, the z-score in experiment [2] (setting [7]) was -0.367 (inactive); in experiment [2] (setting [8]), -0.893.
In the case of `CC(C)(C)NS(=O)(=O)c1cncc(-c2cc(F)c3nc(N)nn3c2)c1`, the fold change in experiment [1] (setting [3]) is 0.874 (inactive); in experiment [1] (setting [4]), 1.55. The cell count worked out at 8160 in experiment [1] (setting [5]) and 9340 in experiment [1] (setting [6]). In addition, the z-score is -0.353 (inactive) in experiment [2] (setting [7]) and -0.161 in experiment [2] (setting [8]).
Consider `CCN1CCN(C(=O)NC(C(=O)NC2C(=O)N3C2SC(C)(C)C3C(=O)O)c2ccccc2)C(=O)C1=O` (stereo not drawn), for which the fold change in experiment [1] (setting [3]) was 0.885 (inactive); in experiment [1] (setting [4]), 1.67. For the same compound, the values for the cell count in experiment [1] (setting [5]) and in experiment [1] (setting [6]) were 8860 and 10000, respectively. For the same compound, the z-score was -0.177 (inactive) in experiment [2] (setting [7]) and -0.164 in experiment [2] (setting [8]).
On to `CN1[C@@H]2CC[C@@H]1CC(OC(=O)C(O)c1ccccc1)C2` (stereo partly drawn), for which the fold change is 0.924 (inactive) in experiment [1] (setting [3]) and 0.78 in experiment [1] (setting [4]). For the same compound, the cell count worked out at 8330 in experiment [1] (setting [5]) and 9020 in experiment [1] (setting [6]). Further, the z-score in experiment [2] (setting [7]) is -0.279 (inactive); in experiment [2] (setting [8]) it was -0.173.
With `CC(C)N(CCC(c1ccccc1)c1cc(CO)ccc1O)C(C)C` (stereo not drawn), the results for the fold change in experiment [1] (setting [3]) and in experiment [1] (setting [4]) were 0.934 (inactive) and 1.04, respectively. Moreover, the cell count came out at 9810 in experiment [1] (setting [5]) and 10500 in experiment [1] (setting [6]). In addition, the z-score in experiment [2] (setting [7]) is -0.366 (inactive); in experiment [2] (setting [8]), 0.299.
As for `N#Cc1c(Oc2ccc(F)c(NC(=O)Cc3cccc(C(F)(F)F)c3)c2)ccc2nc(NC(=O)C3CC3)sc12`, the fold change in experiment [1] (setting [3]) is 1.2 (inactive); in experiment [1] (setting [4]), 0.284. Further, the values for the cell count in experiment [1] (setting [5]) and in experiment [1] (setting [6]) were 2200 and 1840, respectively. The z-score in experiment [2] (setting [7]) is -0.453 (inactive); in experiment [2] (setting [8]) it was 0.158.
On to `CCn1c2ccccc2c2cc(Nc3ccnc(NCCCN4CCOCC4)n3)ccc21`, for which the values for the fold change in experiment [1] (setting [3]) and in experiment [1] (setting [4]) were 1.23 (inactive) and 0.454, respectively. Besides, the cell count in experiment [1] (setting [5]) worked out at 2810; in experiment [1] (setting [6]), 2280. For the same compound, the results for the z-score in experiment [2] (setting [7]) and in experiment [2] (setting [8]) were -0.307 (inactive) and 0.428, respectively.
Turning to `CNC(=O)C(Cc1ccccc1)NC(=O)C(CC(C)C)C(CSc1cccs1)C(=O)NO` (stereo not drawn), the fold change in experiment [1] (setting [3]) is 0.843 (inactive); in experiment [1] (setting [4]), 0.442. Moreover, the cell count was determined as 6630 in experiment [1] (setting [5]) and 7870 in experiment [1] (setting [6]). Moreover, the z-score in experiment [2] (setting [7]) was 0.43 (inactive); in experiment [2] (setting [8]), 1.14.
Regarding `C[C@]12CC[C@H]3c4ccc(O)cc4CC[C@H]3[C@@H]1CCC2O` (stereo partly drawn), the fold change in experiment [1] (setting [3]) was 0.784 (inactive); in experiment [1] (setting [4]), 0.957. Moreover, the cell count in experiment [1] (setting [5]) turned out to be 6520; in experiment [1] (setting [6]), 8310. Besides, the z-score in experiment [2] (setting [7]) is -0.389 (inactive); in experiment [2] (setting [8]), -0.286.
As to `CCOC(=O)O[C@@]1(C(=O)OCCl)CC[C@H]2[C@@H]3CCC4=CC(=O)C=C[C@]4(C)[C@@H]3C(O)C[C@@]21C` (stereo partly drawn), the values for the fold change in experiment [1] (setting [3]) and in experiment [1] (setting [4]) were 0.859 (inactive) and 1.25, respectively. In addition, the cell count in experiment [1] (setting [5]) was determined as 5320; in experiment [1] (setting [6]), 6190. Besides, the z-score was -0.313 (inactive) in experiment [2] (setting [7]) and -0.191 in experiment [2] (setting [8]).
On to `Cc1c(C(=O)Nc2ccc(N3CCC(N4CCOCC4)CC3)c(C#N)c2)cnn1-c1ccc(Cl)cc1`, for which the figures for the fold change in experiment [1] (setting [3]) and in experiment [1] (setting [4]) were 0.979 (inactive) and 0.399, respectively. The cell count came to 1870 in experiment [1] (setting [5]) and 1910 in experiment [1] (setting [6]). For the same compound, the z-score is -0.464 (inactive) in experiment [2] (setting [7]) and -0.322 in experiment [2] (setting [8]).
With `Cc1nc(N(C)C(=O)Cc2ccc(-c3ccccn3)cc2)sc1S(N)(=O)=O`, the fold change is 0.911 (inactive) in experiment [1] (setting [3]) and 0.414 in experiment [1] (setting [4]). In addition, the cell count is 7530 in experiment [1] (setting [5]) and 8270 in experiment [1] (setting [6]). Moreover, the z-score in experiment [2] (setting [7]) was -0.339 (inactive); in experiment [2] (setting [8]), -0.561.
In the case of `CN(C)CCC=C1c2ccccc2Sc2ccc(Cl)cc21`, the fold change in experiment [1] (setting [3]) was 1.02 (inactive); in experiment [1] (setting [4]) it was 0.667. Moreover, the cell count in experiment [1] (setting [5]) amounted to 7540; in experiment [1] (setting [6]), 7420. Further, the z-score is -0.469 (inactive) in experiment [2] (setting [7]) and -0.0938 in experiment [2] (setting [8]).
Regarding `CC#CCn1c(N2CCCC(N)C2)nc2c1c(=O)n(Cc1nc(C)c3ccccc3n1)c(=O)n2C` (stereo not drawn), the fold change in experiment [1] (setting [3]) was 0.91 (inactive); in experiment [1] (setting [4]), 0.676. The cell count in experiment [1] (setting [5]) turned out to be 9950; in experiment [1] (setting [6]), 10900. The z-score was -0.379 (inactive) in experiment [2] (setting [7]) and 0.539 in experiment [2] (setting [8]).
With `N#Cc1ccc2[nH]c(O)c(-c3ccc(CN4CCOCC4)cn3)c2c1`, the fold change in experiment [1] (setting [3]) was 0.757 (inactive); in experiment [1] (setting [4]) it was 0.717. In addition, the cell count in experiment [1] (setting [5]) stood at 2200; in experiment [1] (setting [6]) it was 2900. The z-score in experiment [2] (setting [7]) was 1.12 (inactive); in experiment [2] (setting [8]), -0.87.
In the case of `CC(=O)OC1C(=O)[C@]2(C)C(O)CC3OC[C@@]3(OC(C)=O)C2C(OC(=O)c2ccccc2)[C@]2(O)CC(OC(=O)C(O)C(NC(=O)c3ccccc3)c3ccccc3)C(C)=C1C2(C)C` (stereo partly drawn), the fold change in experiment [1] (setting [3]) was 0.984 (inactive); in experiment [1] (setting [4]) it was 0.702. Moreover, the cell count in experiment [1] (setting [5]) stood at 1360; in experiment [1] (setting [6]), 1380. Further, the values for the z-score in experiment [2] (setting [7]) and in experiment [2] (setting [8]) were 1.51 (inactive) and 0.434, respectively.
On to `O=C1c2c(O)cc(O)cc2OC(c2cc(O)c(O)c(O)c2)C1O` (stereo not drawn), for which the fold change is 0.92 (inactive) in experiment [1] (setting [3]) and 0.77 in experiment [1] (setting [4]). For the same compound, the cell count in experiment [1] (setting [5]) stood at 9760; in experiment [1] (setting [6]) it was 10600. Further, the z-score in experiment [2] (setting [7]) is -0.325 (inactive); in experiment [2] (setting [8]) it was 0.635.
For `FC(F)(F)c1ccc(C=Cc2nc(COc3ccc(CCCCn4ccnn4)cc3)co2)cc1`, the fold change was 0.766 (inactive) in experiment [1] (setting [3]) and 1.23 in experiment [1] (setting [4]). For the same compound, the results for the cell count in experiment [1] (setting [5]) and in experiment [1] (setting [6]) were 4190 and 5470, respectively. Moreover, the z-score was -0.189 (inactive) in experiment [2] (setting [7]) and -0.508 in experiment [2] (setting [8]).
In the case of `CC1C[C@H]2[C@@H]3CCC4=CC(=O)C=C[C@]4(C)[C@@H]3C(=O)C[C@]2(C)[C@]1(O)C(=O)CO` (stereo partly drawn), the fold change in experiment [1] (setting [3]) was 1.57 (inactive); in experiment [1] (setting [4]), 0.521. Besides, the figures for the cell count in experiment [1] (setting [5]) and in experiment [1] (setting [6]) were 7500 and 4760, respectively. Further, the z-score in experiment [2] (setting [7]) was -0.4 (inactive); in experiment [2] (setting [8]), 0.152.
